Screening results from PubChem BioAssay.
Anthrax LT inh: qHTS Assay for Anthrax Lethal Toxin Internalization. Cells, anthrax lethal toxin internalization, FRET ratio (460/530). Potency, µM (doses to about 40 µM), inactives show top-dose activity change, negative = inhibition, most hits filed as inhibitors. actives 0.67% (n = 70,000). AID 912, 2007; also: % is scaled to controls: 0 for no effect and ±100 for the full control effect; nearly all actives have a fitted effect of over 50% in size
AmpC inh no det: Promiscuous and Specific Inhibitors of AmpC Beta-Lactamase (assay without detergent); actives 1.8% (n = 71,000); P00811; Potency, µM (doses to about 28.7 µM), without a hit: at the top dose activity change, negative = inhibition; AID 585, 2007; AmpC nitrocefin hydrolysis, absorbance 480 nm, no detergent; also: % of control where 0% means no effect
Target sequence (P00811 whole entry, looked up): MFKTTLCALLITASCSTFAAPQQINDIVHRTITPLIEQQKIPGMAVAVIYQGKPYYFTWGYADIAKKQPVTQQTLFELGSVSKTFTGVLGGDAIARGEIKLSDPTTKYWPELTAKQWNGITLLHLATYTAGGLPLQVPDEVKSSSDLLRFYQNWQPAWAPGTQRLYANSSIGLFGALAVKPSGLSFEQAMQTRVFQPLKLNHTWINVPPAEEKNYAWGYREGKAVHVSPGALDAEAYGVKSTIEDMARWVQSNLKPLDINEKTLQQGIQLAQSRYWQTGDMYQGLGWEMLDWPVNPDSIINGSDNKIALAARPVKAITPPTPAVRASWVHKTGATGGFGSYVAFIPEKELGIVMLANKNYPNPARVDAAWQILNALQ
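Enzyme, pH 7.0 phosphate. Compound titrations were pre-incubated with AmpC for 15 min at room temperature before nitrocefin (stock 800 uM) addition; product formation was recorded at 480 nm every 20 s for 4 min.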
AmpC det inh: Promiscuous and Specific Inhibitors of AmpC Beta-Lactamase (assay with detergent); purified AmpC, nitrocefin hydrolysis with detergent; Potency, µM (doses to about 28.7 µM), for inactives: top-dose activity change, negative = inhibition; actives 0.09% (n = 71,000); active = well fitted curve in the direction sought with a large enough effect; inconclusive = small, poorly fitted or top-dose-only effect; also: % is scaled to controls: 0 for no effect and ±100 for the full control effect
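E. coli AmpC (5.3 nM) in 20 mM phosphate pH 7.0 with 0.01% Triton X-100, preincubated 15 min RT with compound; nitrocefin (2 uL of 800 uM stock) hydrolysis followed by 480 nm absorbance every 20 s over 4 min.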
Prx2 Sm inh: Schistosoma Mansoni Peroxiredoxins (Prx2). actives 0.07% (n = 65,000). S. mansoni Prx2 activity coupled to TGR/GSH (TGR is thioredoxin glutathione reductase), NADPH fluorescence loss, qHTS. Potency, µM. Schistosoma mansoni peroxiredoxin 2 (Prx2). AID 448, 2006
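Prx2 inhibition was measured as reduced NADPH consumption when electrons flowed from NADPH through TGR and glutathione to Prx2 and H2O2. Plates were read kinetically over 8 min; enzyme reagents were held at 4 deg C during dispensing.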
* hit, by the source's call; ? = inconclusive; . = no result shown; [ ] = remark or other dose. An excerpt weighted towards active compounds, which were near 2.4% of everything screened. Unless noted, calls follow the shape of the full dose curve. Potency is read from the fitted curve at half-maximal effect.

SMILES | Anthrax LT inh | AmpC inh no det | AmpC det inh | Prx2 Sm inh
Cc1ccc(N2C(=O)c3ccc(C(=O)NCCN4CCOCC4)cc3C2=O)cc1 | -21% | 53% | -2% | >57
Cc1ccc(Nc2nc(N3CCOCC3)c3ccccc3n2)cc1 | -14% | 10% | 0% | >57
COc1ccc(-c2cnn(-c3ccccc3)c2N)cc1OC | -5% | -5% | 0% | .
COc1ccc(-n2c(Cc3cc(=O)[nH]c(=O)[nH]3)nnc2SCc2ccccc2)cc1 | 3% | 4µM*[single pt active] | 10% | >57
CC(C)OC(=O)c1nnc(Cc2ccc(F)cc2)o1 | 0% | 9% | 13% | >57
COc1ccc(-c2cc(C(=O)NCc3ccccc3)no2)cc1OC | -1% | 0.4µM* | ? | ?
O=C(COC(=O)c1ccc(Br)o1)Nc1nc2ccccc2s1 | 0% | 5µM* | 1% | .
C[C@@H](Cc1ccc2c(c1)OC(C(=O)O)(C(=O)O)O2)NC[C@H](O)c1cccc(Cl)c1 | -2% | -4% | -5% | >57
CCn1c(SCC#N)nc2c(c1=O)C1(CCCC1)Cc1ccccc1-2 | 10µM* | 8% | 18% | >57
CC1(C)S[C@@H]2[C@H](NC(=O)[C@@H](N)c3ccc(O)cc3)C(=O)N2[C@H]1C(=O)O | 2%[3.58 µM] | 1.3µM* | 0.32µM* | >57
c1ccc(C2CC(c3ccccc3)n3ncnc3N2)cc1 (centres undefined) | 7% | 16% | 0% | >57
CCc1ccc(N2CSC3=C(C#N)C(c4cccs4)CC(=O)N3C2)cc1 (centres undefined) | -29% | -13% | -6% | >57
Cc1nc2ccccc2cc1C[N+]12CN3CN(CN(C3)C1)C2 | 1%[8 µM] | 0%[5.75 µM] | -3%[5.75 µM] | >57
O=C1CC(c2ccc(S(=O)(=O)NC3CC3)cc2)CN1 (centres undefined) | 13% | 4µM*[single pt active] | 15% | >57
N#CC1=C2SCN(c3ccc(F)cc3)CN2C(=O)CC1c1cccc(F)c1 (centres undefined) | -17% | 4µM*[single pt active] | 9% | >57
CSc1nc(-c2ccco2)nn1C(=O)c1ccco1 | -12% | 2.5µM*[single pt active] | 10% | >57
CCSc1nnc(NC(=O)c2ccc(Br)s2)s1 | . | 10µM* | 1% | >57
CCOC(=O)C1CCN(CC(O)COc2ccc(C(C)(C)C)cc2)CC1 (centres undefined) | -15% | 60% | -1% | >57
Oc1ccc2c3c1O[C@@H]1c4[nH]c5c(c4C[C@@]4(O)[C@@H](C2)N(CC2CC2)CC[C@]314)C[C@]1(O)[C@@H]2Cc3ccc(O)c4c3[C@@]1(CCN2CC1CC1)[C@H]5O4 | -2% | 23% | -2% | >57
C=CCn1c2ccccc2c2nnc(SCN3C(=O)c4ccccc4C3=O)nc21 | -16% | 16% | 3% | >57
CO/N=C(\C(=O)N[C@@H]1C(=O)N2C(C(=O)O)=C(CSc3nc(=O)c(O)nn3C)CS[C@@H]12)c1csc(N)n1 | 1% | 13µM* | 13µM* | >57
C[C@@H]1CN2[C@H](c3ccc(Br)cc3)[C@H](C)CC[C@H]2C(=O)O1 | -5%[8 µM] | . | . | .
CC12C=C(/C=C/c3ccccc3)C(C)(C1)C(c1ccccc1)CC2=O (centres undefined) | -10%[8 µM] | . | . | .
COc1ccc(CNC(=O)C(c2cccs2)N(C(=O)c2csnn2)C2CC2)cc1 (centres undefined) | 7.9µM* | 18% | -4% | >57
Cc1ccccc1CSc1nnc(C)c(=O)[nH]1 | -10% | 4µM*[single pt active] | 12% | >57
SMILES | Anthrax LT inh | AmpC inh no det | AmpC det inh | Prx2 Sm inh
CN1CCN(c2ncc3nc(-c4cccs4)c(=O)n(CCC#N)c3n2)CC1 | ? | 64% | 2% | >57
CCO | -4% | -15% | 10% | .
COc1ccc(Cl)cc1NC(=O)CSc1ncnc2c1oc1ccccc12 | ? | 13µM*[single pt active] | -3% | >57
CC1=C(C(=O)OC(C)C)C(c2cccc(F)c2)n2ncnc2N1 (centres undefined) | ? | 4µM*[single pt active] | 14% | >57
CSc1nc(N)c(C#N)c(-c2ccc(Cl)cc2)c1C#N | ? | ? | -4% | >57
CCCCNC(=O)CS(=O)Cc1nc(-c2ccc(C)cc2)oc1C (centres undefined) | -2% | 4µM*[single pt active] | 12% | >57
CS(=O)(=O)N(Cc1ccco1)CC(O)Cn1c2ccccc2c2ccccc21 (centres undefined) | 10µM* | 87% | 3% | >57
CCn1cc(C(=O)NCc2ccc3c(c2)OCO3)c(=O)c2cc(S(=O)(=O)N3CCOCC3)ccc21 | ? | 100% | -1% | >57
O=C(Cn1ncc2c(=O)oc3ccccc3c21)NCC1CCCO1 (centres undefined) | -10% | 4µM*[single pt active] | 17% | >57
Cc1ccc(S(=O)(=O)C2(C(=O)NCc3ccc4c(c3)OCO4)CC2)cc1 | 1% | 4µM*[single pt active] | 11% | >57
O=c1c(-c2ccc(F)cc2)nc2cnc(N3CCNCC3)nc2n1C1CC1 | ? | 20% | -1% | >57
Cc1cc(-c2ccc(N=Nc3ccc4c(S(=O)(=O)O)cc(S(=O)(=O)O)c(N)c4c3O)c(C)c2)ccc1N=Nc1ccc2c(S(=O)(=O)O)cc(S(=O)(=O)O)c(N)c2c1O | ? | ? | ? | >57
CCCCCCCCCCCC1=C(O)C(=O)C=C(O)C1=O | ? | 4µM* | -14% | >57
O=S(=O)(Nc1ccn(-c2ccccc2)n1)c1ccc(Br)cc1 | ? | 5µM* | 0% | .
CCn1c(SCC(=O)N2CCOCC2)nc(O)cc1=O | -5% | 4µM*[single pt active] | 13% | >57
C[C@H](N)C1CCC(C(=O)Nc2ccncc2)CC1 (some centres undefined) | 6% | -10% | -1% | >57
CC(=O)N[C@@H](c1ccccc1)[C@]1(C)C[C@H]1[C@@H](C)C(=O)Nc1ccc2ccccc2c1 | -25% | 111% | 0% | >57
O=C(Nc1ccc2c(c1)OCO2)c1ccc(COc2ccc3c(c2)CCC3)o1 | 6.3µM* | -20% | -4% | >57
NCCSC(c1ccccc1)c1ccccc1 | 6%[8 µM] | 4%[5.75 µM] | -2%[5.75 µM] | >57
Cc1cc2c(nc1C)CCCCN2C[C@H](C)O/N=C1/[C@H]2O[C@@H]2[C@@H](O)[C@H]2[C@H]1CCn1c(=O)n(-c3ccccc3)c(=O)n12 | -3%[1.6 µM] | . | . | .
O=C(CCl)c1ccc(Cl)cc1Cl | 5µM* | -3% | 12% | .
CO[C@H]1COC(=O)C/C=C\[C@@H](C)COC(=O)[C@@H](CCSC)NC(=O)C/C=C\[C@@H]1C | 0%[8 µM] | . | . | .
Cc1ccc(O)c(C(=O)CC(=O)c2cccc(F)c2)c1 | ? | 3% | -1% | .
ClC=CCl | -4% | -4% | 4% | .
CC(=O)OCC1OC(c2ccc3c(c2)OCO3)C=CC1OC(C)=O (centres undefined) | -7%[8 µM] | . | . | .
SMILES | Anthrax LT inh | AmpC inh no det | AmpC det inh | Prx2 Sm inh
CC(C)C[C@H](N)c1nnc(S(=O)(=O)Cc2cccc(F)c2)o1 | ? | ? | 2.5µM* | >57
CC(C)CN(CCNC(=O)CC1Oc2ccccc2NC1=O)CC(C)C (centres undefined) | -3% | 4µM*[single pt active] | 13% | >57
CNc1sc(C(=O)c2cccs2)c(N)c1-c1nc2ccccc2s1 | ? | 13µM*[single pt active] | -2% | >57
C[N+]1(CCC[N+]2(C)C[C@H]3[C@H](C2)[C@H]2C=C[C@@H]3CC2)CCOCC1 (some centres undefined) | 2%[8 µM] | 4%[5.75 µM] | -3%[5.75 µM] | >11
COc1ccc(S(=O)(=O)Cc2ccc(C(=O)N3CCN(c4ccc(Cl)cc4)CC3)o2)cc1 | 13µM* | 84% | 5% | >57
O=C(NCCC1=CCCCC1)c1ccc2c(=O)n3c(nc2c1)CCCCC3 | 13µM* | 104% | 4% | >57
O=c1oc2ccccc2n1Cc1ccccc1Cl | ? | 4µM* | 14% | >57
Cn1c(Cn2c(=O)sc3ccccc32)nnc1SCC(=O)Nc1ccccc1 | 1% | 4µM*[single pt active] | 14% | >57
